Assay results from paper PMC7862700, “An all-to-all approach to the identification of sequence-specific readers for epigenetic DNA modifications on cytosine”.

Key:
Experiment in all cases: DAPPL (digital affinity profiling via proximity ligation, sequencing); 10 mM Tris-HCl pH 7.5, 50 mM NaCl, 1 mM DTT, 4% glycerol, room temperature, 30 min; GST-TFs on glutathione beads, 16-mer random dsDNA library, 0.1% formaldehyde crosslink after washing; high values mean tight binding
FLI1 = molecular target: T1, FLI1 (Homo sapiens, UniProt Q01543 1-452); conditions: protein: recombinant; tags: N-terminal GST; dsDNA, one strand shown
T1 sequence: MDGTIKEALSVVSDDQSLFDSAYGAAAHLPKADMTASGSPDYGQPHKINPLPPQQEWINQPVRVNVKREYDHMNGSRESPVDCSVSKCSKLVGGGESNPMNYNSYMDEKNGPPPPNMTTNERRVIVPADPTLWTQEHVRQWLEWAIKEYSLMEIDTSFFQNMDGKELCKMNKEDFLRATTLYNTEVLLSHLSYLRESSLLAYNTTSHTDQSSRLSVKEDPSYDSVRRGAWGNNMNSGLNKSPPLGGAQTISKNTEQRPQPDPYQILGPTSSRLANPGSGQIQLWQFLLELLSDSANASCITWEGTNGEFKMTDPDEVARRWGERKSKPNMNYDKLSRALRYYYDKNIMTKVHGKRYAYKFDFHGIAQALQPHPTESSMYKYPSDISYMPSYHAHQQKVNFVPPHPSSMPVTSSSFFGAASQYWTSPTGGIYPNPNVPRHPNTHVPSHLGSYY
Summary of the method: (§1)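 A tag-only sample was pooled with DNA-barcoded human transcription factors that had been expressed in yeast as GST fusions and captured on glutathione beads. The pools were incubated for 30 min at room temperature with 200 nmole of a random double-stranded 16-mer DNA library in Tris/NaCl/DTT/glycerol buffer, then washed, crosslinked with 0.1% formaldehyde, proximity-ligated (BsaI/T4 ligase, 1 h, 37 °C), PCR-amplified and sequenced on an Illumina NextSeq500. Binding signal is each hexamer's read frequency for a factor divided by its frequency for the tag-only sample.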

ELK1 = molecular target: T2, ELK1 (Homo sapiens, UniProt P19419 1-428); conditions: protein: recombinant; tags: N-terminal GST; dsDNA, one strand shown
T2 sequence: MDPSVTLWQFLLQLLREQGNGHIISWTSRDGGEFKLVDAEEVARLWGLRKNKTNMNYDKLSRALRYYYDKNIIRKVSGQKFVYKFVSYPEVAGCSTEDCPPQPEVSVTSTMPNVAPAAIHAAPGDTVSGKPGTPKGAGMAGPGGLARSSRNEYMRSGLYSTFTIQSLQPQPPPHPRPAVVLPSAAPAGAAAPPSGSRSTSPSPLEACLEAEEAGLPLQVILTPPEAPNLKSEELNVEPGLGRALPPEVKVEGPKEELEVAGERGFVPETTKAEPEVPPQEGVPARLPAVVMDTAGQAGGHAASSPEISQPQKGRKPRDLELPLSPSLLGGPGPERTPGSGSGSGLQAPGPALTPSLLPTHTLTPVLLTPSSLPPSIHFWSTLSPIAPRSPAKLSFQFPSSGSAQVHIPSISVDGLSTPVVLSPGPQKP
Summary of the method: as §1

GABPA = molecular target: T3, GABPA (Homo sapiens, UniProt Q06546 1-454); conditions: protein: recombinant; tags: N-terminal GST; dsDNA, one strand shown
T3 sequence: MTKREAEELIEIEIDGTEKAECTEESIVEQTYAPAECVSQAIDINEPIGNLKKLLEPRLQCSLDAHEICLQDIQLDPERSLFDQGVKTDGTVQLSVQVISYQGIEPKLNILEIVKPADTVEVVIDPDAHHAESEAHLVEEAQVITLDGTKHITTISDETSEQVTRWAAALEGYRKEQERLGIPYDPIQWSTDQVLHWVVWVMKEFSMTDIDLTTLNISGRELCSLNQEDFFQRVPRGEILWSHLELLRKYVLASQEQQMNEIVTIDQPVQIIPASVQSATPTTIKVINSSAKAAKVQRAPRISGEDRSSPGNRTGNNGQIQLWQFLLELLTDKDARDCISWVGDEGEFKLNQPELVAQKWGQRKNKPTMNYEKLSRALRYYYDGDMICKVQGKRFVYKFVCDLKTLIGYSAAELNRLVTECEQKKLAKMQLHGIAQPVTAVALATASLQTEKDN
Summary of the method: as §1

ERG = molecular target: T4, ERG (Homo sapiens, UniProt P11308 1-479); conditions: protein: recombinant; tags: N-terminal GST; dsDNA, one strand shown
T4 sequence: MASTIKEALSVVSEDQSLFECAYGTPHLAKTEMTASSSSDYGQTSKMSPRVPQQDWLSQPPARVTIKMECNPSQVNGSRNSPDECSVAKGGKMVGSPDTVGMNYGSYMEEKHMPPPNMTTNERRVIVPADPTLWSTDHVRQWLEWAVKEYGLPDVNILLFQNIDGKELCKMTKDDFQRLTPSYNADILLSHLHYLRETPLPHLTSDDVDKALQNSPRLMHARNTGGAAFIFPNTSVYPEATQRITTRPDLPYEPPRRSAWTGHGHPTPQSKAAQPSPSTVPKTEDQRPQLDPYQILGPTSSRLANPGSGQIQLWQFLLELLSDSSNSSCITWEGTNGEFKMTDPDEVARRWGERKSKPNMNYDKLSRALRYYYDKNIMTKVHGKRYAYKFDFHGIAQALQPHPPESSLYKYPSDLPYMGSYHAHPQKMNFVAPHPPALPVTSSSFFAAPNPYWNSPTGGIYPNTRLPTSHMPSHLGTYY
Summary of the method: as §1

ELF1 = ELF1 (Homo sapiens, UniProt P32519 1-619); conditions: protein: recombinant; tags: N-terminal GST; dsDNA, one strand shown
Summary of the method: as §1

EHF = molecular target: T5, EHF (Homo sapiens, UniProt Q9NZC4 1-300); conditions: protein: recombinant; tags: N-terminal GST; dsDNA, one strand shown
T5 sequence: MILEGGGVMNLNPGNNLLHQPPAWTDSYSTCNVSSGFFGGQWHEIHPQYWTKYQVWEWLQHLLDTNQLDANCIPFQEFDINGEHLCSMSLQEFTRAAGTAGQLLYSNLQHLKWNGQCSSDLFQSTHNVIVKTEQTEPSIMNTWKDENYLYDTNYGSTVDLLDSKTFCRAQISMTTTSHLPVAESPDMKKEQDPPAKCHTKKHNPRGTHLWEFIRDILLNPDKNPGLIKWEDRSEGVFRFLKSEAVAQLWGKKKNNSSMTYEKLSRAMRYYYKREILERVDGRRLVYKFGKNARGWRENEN
Summary of the method: as §1

SPI1 = SPI1 (Homo sapiens, UniProt P17947 1-270); conditions: protein: recombinant; tags: N-terminal GST; dsDNA, one strand shown
Summary of the method: as §1

SPIB = SPIB (Homo sapiens, UniProt Q01892 1-262); conditions: protein: recombinant; tags: N-terminal GST; dsDNA, one strand shown
Summary of the method: as §1

FEV = molecular target: T6, FEV (Homo sapiens, UniProt Q99581 1-238); conditions: protein: recombinant; tags: N-terminal GST; dsDNA, one strand shown
T6 sequence: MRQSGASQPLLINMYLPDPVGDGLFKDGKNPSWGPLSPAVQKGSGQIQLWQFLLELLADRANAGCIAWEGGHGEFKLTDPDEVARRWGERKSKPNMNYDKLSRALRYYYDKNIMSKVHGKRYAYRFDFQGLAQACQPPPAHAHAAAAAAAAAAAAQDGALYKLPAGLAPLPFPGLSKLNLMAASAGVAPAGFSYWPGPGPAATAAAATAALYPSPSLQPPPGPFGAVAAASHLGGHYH
Summary of the method: as §1

ETV5 = ETV5 (Homo sapiens, UniProt P41161 1-510); conditions: protein: recombinant; tags: N-terminal GST; dsDNA, one strand shown
Summary of the method: as §1

HSF1 = HSF1 (Homo sapiens, UniProt Q00613 1-529); conditions: protein: recombinant; tags: N-terminal GST; chain copies: 3; dsDNA, one strand shown
Summary of the method: as §1

SPIC = molecular target: T7, SPIC (Homo sapiens, UniProt Q8N5J4 1-248); conditions: protein: recombinant; tags: N-terminal GST; dsDNA, one strand shown
T7 sequence: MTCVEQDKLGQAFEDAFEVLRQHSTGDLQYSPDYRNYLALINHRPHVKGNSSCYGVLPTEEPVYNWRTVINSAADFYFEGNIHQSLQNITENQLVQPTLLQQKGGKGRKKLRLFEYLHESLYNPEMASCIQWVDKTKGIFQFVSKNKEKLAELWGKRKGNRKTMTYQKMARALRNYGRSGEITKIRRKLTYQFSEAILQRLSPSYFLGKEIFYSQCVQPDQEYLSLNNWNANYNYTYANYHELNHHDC
Summary of the method: as §1

ELF4 = ELF4 (Homo sapiens, UniProt Q99607 1-663); conditions: protein: recombinant; tags: N-terminal GST; dsDNA, one strand shown
Summary of the method: as §1

ELK4 = molecular target: T8, ELK4 (Homo sapiens, UniProt P28324-2 1-405); conditions: protein: recombinant; tags: N-terminal GST; dsDNA, one strand shown
T8 sequence: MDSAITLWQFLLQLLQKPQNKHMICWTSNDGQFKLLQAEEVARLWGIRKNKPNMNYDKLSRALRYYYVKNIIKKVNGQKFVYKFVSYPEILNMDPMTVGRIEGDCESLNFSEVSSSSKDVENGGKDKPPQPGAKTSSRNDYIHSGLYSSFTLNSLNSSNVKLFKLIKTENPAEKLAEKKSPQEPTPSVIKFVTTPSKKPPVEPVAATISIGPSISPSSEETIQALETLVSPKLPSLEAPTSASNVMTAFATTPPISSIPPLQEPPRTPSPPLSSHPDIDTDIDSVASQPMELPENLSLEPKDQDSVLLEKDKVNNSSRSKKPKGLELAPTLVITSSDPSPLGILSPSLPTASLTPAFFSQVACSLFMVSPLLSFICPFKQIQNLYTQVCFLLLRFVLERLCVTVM
Summary of the method: as §1

ETV2 = molecular target: T9, ETV2 (Homo sapiens, UniProt O00321 1-342); conditions: protein: recombinant; tags: N-terminal GST; dsDNA, one strand shown
T9 sequence: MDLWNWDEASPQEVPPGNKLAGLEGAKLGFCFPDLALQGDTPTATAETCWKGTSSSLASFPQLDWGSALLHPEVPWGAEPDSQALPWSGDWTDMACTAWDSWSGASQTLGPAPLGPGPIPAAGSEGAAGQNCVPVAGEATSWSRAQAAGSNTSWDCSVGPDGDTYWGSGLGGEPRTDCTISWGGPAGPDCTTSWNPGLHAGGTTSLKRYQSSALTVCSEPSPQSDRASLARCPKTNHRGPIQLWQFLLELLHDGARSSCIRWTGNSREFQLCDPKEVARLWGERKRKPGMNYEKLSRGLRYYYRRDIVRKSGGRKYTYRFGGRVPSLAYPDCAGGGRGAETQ
Summary of the method: as §1

ELF3 = molecular target: T10, ELF3 (Homo sapiens, UniProt P78545 1-371); conditions: protein: recombinant; tags: N-terminal GST; dsDNA, one strand shown
T10 sequence: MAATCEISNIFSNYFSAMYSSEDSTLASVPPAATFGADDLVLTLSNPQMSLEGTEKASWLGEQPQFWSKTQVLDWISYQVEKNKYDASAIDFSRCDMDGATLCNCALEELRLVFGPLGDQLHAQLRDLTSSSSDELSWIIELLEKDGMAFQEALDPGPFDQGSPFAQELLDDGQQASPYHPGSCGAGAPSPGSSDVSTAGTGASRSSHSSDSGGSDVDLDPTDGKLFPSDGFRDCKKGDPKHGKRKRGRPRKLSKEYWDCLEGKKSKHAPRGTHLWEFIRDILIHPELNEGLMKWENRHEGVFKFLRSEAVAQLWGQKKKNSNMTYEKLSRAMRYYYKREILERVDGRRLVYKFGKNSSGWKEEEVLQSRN
Summary of the method: as §1

CRX = CRX (Homo sapiens, UniProt O43186 1-299); conditions: protein: recombinant; tags: N-terminal GST; dsDNA, one strand shown
Summary of the method: as §1

ETV1 = ETV1 (Homo sapiens, UniProt P50549 1-477); conditions: protein: recombinant; tags: N-terminal GST; dsDNA, one strand shown
Summary of the method: as §1

Sequence of ETV1 (P50549 whole entry): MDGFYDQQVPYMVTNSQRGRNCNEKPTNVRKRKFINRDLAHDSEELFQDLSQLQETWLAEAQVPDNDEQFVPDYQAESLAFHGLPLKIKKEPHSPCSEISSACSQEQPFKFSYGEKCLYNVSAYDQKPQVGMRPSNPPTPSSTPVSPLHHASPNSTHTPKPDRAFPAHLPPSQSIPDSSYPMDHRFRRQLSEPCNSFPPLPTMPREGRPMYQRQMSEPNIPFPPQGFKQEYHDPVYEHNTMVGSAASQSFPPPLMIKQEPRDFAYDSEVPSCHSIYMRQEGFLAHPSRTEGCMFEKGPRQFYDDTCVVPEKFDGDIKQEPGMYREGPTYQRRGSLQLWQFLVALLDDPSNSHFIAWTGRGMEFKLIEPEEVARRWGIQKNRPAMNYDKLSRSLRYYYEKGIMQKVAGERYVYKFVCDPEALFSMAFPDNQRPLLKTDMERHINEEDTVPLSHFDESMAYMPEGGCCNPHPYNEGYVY
Sequence of CRX (O43186 whole entry): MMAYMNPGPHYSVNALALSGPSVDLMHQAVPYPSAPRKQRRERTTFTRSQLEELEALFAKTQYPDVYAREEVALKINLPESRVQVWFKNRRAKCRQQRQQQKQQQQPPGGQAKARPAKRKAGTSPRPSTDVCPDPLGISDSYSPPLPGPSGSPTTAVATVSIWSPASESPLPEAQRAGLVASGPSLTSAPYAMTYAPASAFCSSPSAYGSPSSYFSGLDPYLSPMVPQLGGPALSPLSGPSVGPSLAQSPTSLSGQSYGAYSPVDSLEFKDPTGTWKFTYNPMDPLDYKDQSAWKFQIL
Sequence of ELF4 (Q99607 whole entry): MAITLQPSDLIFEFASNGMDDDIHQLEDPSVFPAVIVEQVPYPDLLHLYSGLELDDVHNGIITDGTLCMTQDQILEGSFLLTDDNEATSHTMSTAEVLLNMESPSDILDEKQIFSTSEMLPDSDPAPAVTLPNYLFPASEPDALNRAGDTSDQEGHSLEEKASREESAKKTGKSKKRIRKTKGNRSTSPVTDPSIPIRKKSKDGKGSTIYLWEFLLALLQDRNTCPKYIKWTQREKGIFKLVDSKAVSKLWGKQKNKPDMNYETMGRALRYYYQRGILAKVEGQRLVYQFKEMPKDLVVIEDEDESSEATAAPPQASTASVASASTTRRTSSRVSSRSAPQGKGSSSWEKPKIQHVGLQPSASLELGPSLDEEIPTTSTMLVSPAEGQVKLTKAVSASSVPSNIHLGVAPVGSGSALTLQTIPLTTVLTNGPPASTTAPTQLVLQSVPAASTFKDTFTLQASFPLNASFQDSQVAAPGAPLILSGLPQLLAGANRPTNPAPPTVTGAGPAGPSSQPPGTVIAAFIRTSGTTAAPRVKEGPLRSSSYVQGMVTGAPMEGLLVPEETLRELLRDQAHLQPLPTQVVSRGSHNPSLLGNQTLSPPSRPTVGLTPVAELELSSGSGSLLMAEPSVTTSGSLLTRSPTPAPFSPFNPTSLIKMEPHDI
Sequence of HSF1 (Q00613 whole entry): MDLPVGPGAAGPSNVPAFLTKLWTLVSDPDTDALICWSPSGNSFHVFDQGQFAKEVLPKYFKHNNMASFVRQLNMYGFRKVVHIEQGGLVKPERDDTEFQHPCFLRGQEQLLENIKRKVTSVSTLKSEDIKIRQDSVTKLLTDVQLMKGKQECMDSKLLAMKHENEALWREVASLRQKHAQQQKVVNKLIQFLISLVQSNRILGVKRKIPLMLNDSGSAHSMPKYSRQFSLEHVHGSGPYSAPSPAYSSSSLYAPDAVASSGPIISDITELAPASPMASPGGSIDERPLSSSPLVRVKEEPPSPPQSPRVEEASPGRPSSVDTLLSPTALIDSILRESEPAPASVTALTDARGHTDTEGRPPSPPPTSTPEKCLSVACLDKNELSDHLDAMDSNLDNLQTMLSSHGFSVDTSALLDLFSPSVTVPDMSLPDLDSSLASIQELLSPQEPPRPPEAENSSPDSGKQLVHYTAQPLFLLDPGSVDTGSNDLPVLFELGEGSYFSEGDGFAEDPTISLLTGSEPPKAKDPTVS
Sequence of ETV5 (P41161 whole entry): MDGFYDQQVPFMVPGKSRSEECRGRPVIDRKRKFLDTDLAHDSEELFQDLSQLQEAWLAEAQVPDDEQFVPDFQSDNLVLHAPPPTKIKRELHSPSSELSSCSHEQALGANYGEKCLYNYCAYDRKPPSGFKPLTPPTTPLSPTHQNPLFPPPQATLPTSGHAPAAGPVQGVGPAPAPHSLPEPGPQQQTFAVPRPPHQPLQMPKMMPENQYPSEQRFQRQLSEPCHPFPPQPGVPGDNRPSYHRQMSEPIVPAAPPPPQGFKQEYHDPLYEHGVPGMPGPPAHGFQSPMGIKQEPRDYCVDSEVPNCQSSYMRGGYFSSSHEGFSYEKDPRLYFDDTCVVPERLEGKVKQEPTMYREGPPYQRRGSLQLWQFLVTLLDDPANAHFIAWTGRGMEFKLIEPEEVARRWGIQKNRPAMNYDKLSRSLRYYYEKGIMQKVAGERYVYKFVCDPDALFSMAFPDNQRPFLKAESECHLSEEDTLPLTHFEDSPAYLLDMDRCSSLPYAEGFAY
Sequence of SPIB (Q01892 whole entry): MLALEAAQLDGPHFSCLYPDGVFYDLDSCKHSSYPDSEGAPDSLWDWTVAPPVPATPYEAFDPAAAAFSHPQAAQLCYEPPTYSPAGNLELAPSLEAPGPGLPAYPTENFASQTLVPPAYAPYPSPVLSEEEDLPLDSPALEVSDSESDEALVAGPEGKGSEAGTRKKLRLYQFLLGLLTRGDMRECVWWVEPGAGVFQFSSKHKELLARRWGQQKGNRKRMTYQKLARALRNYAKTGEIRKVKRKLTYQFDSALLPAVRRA
Sequence of ELF1 (P32519 whole entry): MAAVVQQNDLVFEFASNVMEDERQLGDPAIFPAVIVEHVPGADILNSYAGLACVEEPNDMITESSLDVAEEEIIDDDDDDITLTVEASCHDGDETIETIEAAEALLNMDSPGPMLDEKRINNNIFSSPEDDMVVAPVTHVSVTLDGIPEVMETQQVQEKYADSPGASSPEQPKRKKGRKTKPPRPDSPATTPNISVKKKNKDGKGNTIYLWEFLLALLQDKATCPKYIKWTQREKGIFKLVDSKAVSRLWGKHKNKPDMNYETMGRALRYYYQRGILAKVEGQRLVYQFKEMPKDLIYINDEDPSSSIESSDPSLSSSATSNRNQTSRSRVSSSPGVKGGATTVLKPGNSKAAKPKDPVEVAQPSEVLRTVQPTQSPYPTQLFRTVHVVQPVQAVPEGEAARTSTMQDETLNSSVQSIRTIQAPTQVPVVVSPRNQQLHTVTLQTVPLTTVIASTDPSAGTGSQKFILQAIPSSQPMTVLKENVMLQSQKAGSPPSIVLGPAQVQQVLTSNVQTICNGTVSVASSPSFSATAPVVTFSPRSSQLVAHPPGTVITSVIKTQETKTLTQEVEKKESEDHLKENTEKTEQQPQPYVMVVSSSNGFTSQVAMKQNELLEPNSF

Sequence: TCAATT
- binding signal (FLI1): 1.09 fold enrichment (6-mer frequency, TF over GST control)
- binding signal (ELK1): 1.06 fold enrichment (6-mer frequency, TF over GST control)
- binding signal (GABPA): 1.19 fold enrichment (6-mer frequency, TF over GST control)
- binding signal (ERG): 1.16 fold enrichment (6-mer frequency, TF over GST control)
- binding signal (ELF1): 1.16 fold enrichment (6-mer frequency, TF over GST control)
- binding signal (EHF): 1.12 fold enrichment (6-mer frequency, TF over GST control)
- binding signal (SPI1): 1.18 fold enrichment (6-mer frequency, TF over GST control)
- binding signal (SPIB): 1.29 fold enrichment (6-mer frequency, TF over GST control)
- binding signal (FEV): 1.16 fold enrichment (6-mer frequency, TF over GST control)
- binding signal (ETV5): 1.21 fold enrichment (6-mer frequency, TF over GST control)
- binding signal (HSF1): 1.1 fold enrichment (6-mer frequency, TF over GST control)
- binding signal (SPIC): 1.14 fold enrichment (6-mer frequency, TF over GST control)
- binding signal (ELF4): 1.18 fold enrichment (6-mer frequency, TF over GST control)
- binding signal (ELK4): 1.08 fold enrichment (6-mer frequency, TF over GST control)
- binding signal (ETV2): 1.24 fold enrichment (6-mer frequency, TF over GST control)
- binding signal (ELF3): 1.12 fold enrichment (6-mer frequency, TF over GST control)
- binding signal (CRX): 1.17 fold enrichment (6-mer frequency, TF over GST control)
- binding signal (ETV1): 1.14 fold enrichment (6-mer frequency, TF over GST control)
